Source: PubChem BioAssay (National Center for Advancing Translational Sciences (NCATS))
Sampled rows, rich in hits. Any-hit rate of the full collection: about 7.3%.
RORg inh – ROR gamma (mouse) transcription inhibition; P51450; Drosophila S2 Gal4-RORgamma UAS-luciferase reporter, 20 h; Potency, µM (doses to about 53.6 µM), most hits filed as inhibitors; 310,000 compounds, 5.4% hits; AID 2551; also: nearly all actives have a fitted effect of over 60% in size
Target sequence (P51450 whole entry, looked up, the tested form may be a part): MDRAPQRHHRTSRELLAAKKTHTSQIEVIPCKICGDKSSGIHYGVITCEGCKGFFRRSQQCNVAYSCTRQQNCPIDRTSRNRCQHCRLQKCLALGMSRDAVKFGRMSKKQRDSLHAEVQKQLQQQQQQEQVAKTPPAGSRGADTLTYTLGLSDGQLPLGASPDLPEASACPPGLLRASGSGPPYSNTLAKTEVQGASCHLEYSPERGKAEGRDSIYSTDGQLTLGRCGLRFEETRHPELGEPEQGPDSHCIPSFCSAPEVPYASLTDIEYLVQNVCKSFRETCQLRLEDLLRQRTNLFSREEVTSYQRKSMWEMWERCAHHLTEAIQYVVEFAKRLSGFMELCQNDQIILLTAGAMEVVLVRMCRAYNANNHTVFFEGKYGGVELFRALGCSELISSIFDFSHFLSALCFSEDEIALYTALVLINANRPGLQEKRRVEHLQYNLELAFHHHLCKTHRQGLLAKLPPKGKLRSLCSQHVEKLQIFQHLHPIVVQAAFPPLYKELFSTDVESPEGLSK
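In this cell-based reporter format, copper sulfate (700 uM final) drives Gal4–ROR gamma fusion expression from a metallothionein promoter in Drosophila Schneider cells; compounds preincubated 1 hr, reporter read after 20 hr at ambient temperature.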
Tau fibril FP – tau fibrillization inhibition (FP) | K18 P301L tau heparin fibrillization, Alexa594 FP, 6 h | Potency, µM (series often up to 57.7 µM), usual class: inhibitors | P10636 | AID 1468 | 280,000 compounds, 0.39% hits; also: nearly all actives have a fitted effect of over 55% in size
Target sequence (P10636 561-689 P618L limits assumed): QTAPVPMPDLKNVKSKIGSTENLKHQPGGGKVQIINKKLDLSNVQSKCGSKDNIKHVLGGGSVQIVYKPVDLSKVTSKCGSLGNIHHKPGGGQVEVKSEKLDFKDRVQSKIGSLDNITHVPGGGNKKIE
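K18 P301L tau (15 uM unlabeled/0.24 uM Alexa 594-labeled, final) + compound + heparin 20 uM final; 100 mM NaOAc pH 7; 6 hr 37 C; ThT 30 uM final added, 1 hr RT; FP ex 555/em 632 nm.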
Tau fluor cs – counter-screen for tau fibril formation inhibitors | tau K18 P301L Alexa594 fluorescence, heparin fibrillization | Potency, µM (top dose mostly 57.7 µM) | 280,000 compounds, 0.93% hits | AID 1463; also: nearly all actives have a fitted effect of over 55% in size
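Human K18 P301L tau (15 uM unlabeled plus 0.24 uM Alexa 594-labeled, final) in 100 mM sodium acetate pH 7 was mixed with compound and 20 uM heparin and incubated 6 hr at 37 C.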
VP16 counter – inhibits Gal4-VP16 luciferase reporter, ROR gamma counter-screen | Potency, µM (titrated, usually from 53.6 µM), usual class: inhibitors | 310,000 compounds, 3.5% hits | AID 2546 | Drosophila S2 Gal4-VP16 UAS-luciferase, luminescence, 20 h;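 also: Gal4-VP16 expression switched on by copper sulfate through the metallothionein promoter; nearly all actives have a fitted effect of over 50% in size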
Tau fibril ThT – inhibitors of human tau fibril formation, thioflavin T binding. recombinant tau K18 P301L (four-repeat tau fragment), heparin-induced fibrillization, ThT fluorescence. Potency, µM (doses to about 57.4 µM), actives largely listed as inhibitors. 270,000 compounds, 2.1% hits. AID 1460; also: nearly all actives have a fitted effect of over 55% in size
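Aggregation was driven by heparin (20 uM final) acting on recombinant tau […] bearing P301L in 100 mM sodium acetate pH 7; fibrils were detected with Thioflavin T.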
Numbers stand for hits; – = inactive; ? = inconclusive; · = no result shown; [ ] = remark or other dose. Calls follow the shape of the dose curve; as a rule, active = well fitted curve in the direction sought with a large enough effect; inconclusive = small, poorly fitted or top-dose-only effect, or another doubt; inactive = no such curve, though single readings can be large; an effect the other way counts as inactive or inconclusive.

SMILES	RORg inh	Tau fibril FP	Tau fluor cs	VP16 counter	Tau fibril ThT
Cc1cc2c(c(=O)n1-c1ccccc1)C1O[C@](c3ccsc3)(Cc3cc(C#N)ccc31)O2	–[10 µM]	·	·	–[10 µM]	·
COc1ccc(NC(=O)c2ccc(-c3ccc([N+](=O)[O-])cc3)o2)cc1OC	–	–	11µM[quencher]	–	5µM
O=C(Nc1cccc(Cl)c1)N1CCSc2ccccc21	·	–	–	·	–
O=C(/C=C/Nc1ccc(F)cc1Br)c1ccccc1	2.51µM	–	–	7.08µM	?
O=C(Nc1nc2ccccc2[nH]1)c1cccc(Cl)c1	4µM	·	·	4.5µM	·
COc1ccc(N2C(=S)N=C(Nc3cccc(C)c3)C23CCCCC3)cc1	2.2µM	–	–	6.3µM	–
CCN(c1ccccc1)S(=O)(=O)c1nnc(NC(=O)c2cccs2)s1	·	?	–	·	2.2µM
Cc1ccc2[nH]c(CSc3nnc(COc4ccccc4C)n3C)cc(=O)c2c1	·	–	–	·	–
COc1cc2c(cc1NC(=O)CN(C)Cc1nc3ccccc3c(=O)[nH]1)oc1ccccc12	4.47µM	–	?	11.2µM	?
CCOC(=O)/C(C)=N/NC(C)=O	–	?	–	–	–
CCOC(=O)c1nc(Nc2ccc(N3CCC(C)CC3)cc2)c2ccccc2n1	?	–	11.2µM[quencher]	–	?
Cc1cccc(-n2c(-c3csc(C)c3)n[nH]c2=S)c1	4µM	–	–	8.9µM	–
CCN(c1ccccc1)S(=O)(=O)c1ccc(C(=O)Oc2ccc(C(C)=O)cc2)cc1	?	–	–	10µM	–
Cc1ccc(/C=C/C(=O)Nn2cnnc2)cc1	–	?	–	–	14µM
CCN(Cc1ccccc1)c1ccc(N=Nc2nn(C)c(C)c2[N+](=O)[O-])cc1	?	?	?	?	10µM
Cc1ccc2nc(-c3ccc(Cl)c(NC(=O)COc4ccc([N+](=O)[O-])cc4)c3)oc2c1	·	–	–	·	–
COc1ccc2ccccc2c1-c1sc(Nc2ccccc2)n[n+]1-c1ccc(F)cc1	–	·	·	–	·
O=c1c2cc(N3CCOCC3)ccc2[nH]c(=S)n1CCCN1CCCC1	–	–	–	–	–
S=c1[nH]nc(COc2cccc3ccccc23)n1Cc1ccccc1	3.2µM	–	–	?	–
C(=C/c1nccc2c1[nH]c1ccccc12)/c1ccc2c(c1)OCO2	0.89µM	–	7.1µM[quencher]	–	?
CC1(C)CC(CCC(=O)NC(=S)Nc2ccccc2Cl)C(=O)O1 (centres undefined)	18µM	–	–	?	–
Cc1cc(NC(=O)CCC(=O)N(c2ccccc2)C(C(=O)NC2CCCC2)c2ccc(F)cc2)no1 (centres undefined)	–	·	·	–	·
CCCCCCCC/C=C\CCCCCCCCCCCC(=O)O	–	·	·	–	·
Cc1nc2ccccc2c(=O)n1-c1ccc(NC(=O)C(F)(F)F)cc1	·	–	–	·	–
C/C(=N\NC(=O)c1ccn(C)n1)c1ccco1	–	·	·	–	·
SMILES	RORg inh	Tau fibril FP	Tau fluor cs	VP16 counter	Tau fibril ThT
CCOC(=O)N1CCN(Cc2ccccn2)CC1	–	–	–	–	–
S=C(NC1CC1)NC1CCCc2ccccc21 (centres undefined)	2.2µM	–	–	?	–
O=C(Nc1ccc(F)cc1F)c1ccc(-n2cnc3cccnc32)cc1	·	–	–	·	–
CCOC(=O)c1nnc2c(-c3ccc(F)cc3)c(C)nn2c1N	·	–	–	·	?
[C-]#[N+]c1cc(-c2ccncc2)c(C)[nH]c1=O	·	–	–	·	–
Cc1c(/C(O)=C2/C(=O)C(=O)N(CCN3CCOCC3)C2c2ccccn2)cnn1-c1ccccc1 (centres undefined)	1.1µM	–	–	?	?
COc1ccccc1NCC(=O)N/N=C/C=C/c1ccccc1	?	–	?	?	14.1µM
C=CCC(Nc1ccc(OC)cc1)C(=O)OCC (centres undefined)	–	–	–	–	–
Oc1c(Br)cc(Br)cc1C=Nc1ccc2c(c1)OCCO2	?	?	–	?	11.2µM
CCCCN1CNC(=S)N(c2ccccc2OCC)C1	11.2µM	–	–	14.1µM	–
CCOc1ccccc1-c1nc(Cn2c(=O)cc(C)c3c(C)nn(-c4ccccc4)c32)c(C)o1	·	–	–	·	–
CC(=O)c1c(C)[nH]c(C(=O)Nc2nc(-c3ccc(Cl)cc3)cs2)c1C	?	–	–	?	–
COc1ccc(C(C(=O)NC2CCCC2)N(Cc2cccnc2)C(=O)Cc2cccs2)c(OC)c1 (centres undefined)	10µM	·	·	–	·
COc1ccc(C(=O)N2CCN(Cc3ccccc3)CC2)cc1[N+](=O)[O-]	–	·	·	–	·
Cc1ccc2cc(C=C(C#N)C#N)c(N3CCCCC3)nc2c1	–	?	–	–	25µM
COc1ccccc1NS(=O)(=O)c1cc(NC(C)=O)ccc1N1CCCCC1	–	–	?	–	–
CN(C)/N=C/C=C1\CCC/C(=C/c2cccs2)C1=O	–	–	–	?	0.631µM
O=C(O)CCCn1c(O)c(C=C2N=c3ccccc3=N2)sc1=S	–	–	–	?	?
CC(C)(C)c1cc(C(=O)N/N=C/c2ccc(-c3ccccc3[N+](=O)[O-])o2)n[nH]1	–	·	·	–	·
COc1ccc(CC(=O)NNC(=S)Nc2ccccc2)cc1Br	13µM	–	–	?	–
CCOc1ccc(NC(=O)C2Cc3ccccc3N2C(=O)c2ccccc2)cc1 (centres undefined)	·	–	–	·	–
CCOP(=O)(OCC)C(C#N)=C1SCN(c2ccc(Cl)cc2)CS1	14.1µM	?	–	?	2µM
CCC(=O)NC(=S)Nc1cccc(NC(=O)c2ccccc2Cl)c1	11µM	–	–	–	–
CC1(C)C(=O)C=C[C@@]2(C)C1C=C[C@@]1(C)C2CC[C@@]2(C)C(c3ccoc3)OC(=O)C3OC312 (some centres undefined)	7.1µM	?	–	–	?
COc1ccc(CN2C(=O)c3cccnc3C2=O)cc1S(=O)(=O)NC(C)C	–	·	·	–	·
Cc1ccc(Cn2c(O)c(N=O)c3ccccc32)cc1	–	–	–	?	–
CCCCn1c(-c2csc(CC)c2)n[nH]c1=S	0.79µM	–	–	?	–
Cc1cc(C2=NNC(=NCCc3ccccc3)SC2)c(C)n1CC1CCCO1 (centres undefined)	–	–	–	–	–
CN(C)CCC(=O)c1ccc2c(c1)OCO2	2.2µM	?	–	6.3µM	?
